Measurements: PubChem BioAssay AID1159580 (chemical genetic matrix, 2015)
Where “and” joins values, the source holds several entries; their conditions need not be identical. Identical values can stand only once. Screen size: about 5,500 compounds; about 2,000 (36%) were called active. Not shown: some 18% with an inconclusive outcome. Cut-off read from the data, not from the text of the source: active = normalized growth mostly below about 0.91 (no sharp cut-off); inconclusive = no clear call, values can overlap the other calls; inactive = mostly above about 0.92. This is one part of the list.

Experiment: chemical genetic growth profiling, strain panel (AID 1159580);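 note: tested at 20 µM; growth read once vehicle control cultures reached saturation at 30 °C; 1 = growth at the plate median or of vehicle wells; lower values mean less growth of the strain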
Settings: S. cerevisiae deletion strains, growth OD

Measured: normalized growth

COc1c(O)cccc1O
inactive: locus YAL013W, strain DEP1, stronger effect = lower value 0.993 | locus YAL021C, strain ccr4, stronger effect = lower value 0.997 | locus YAL026C, strain drs2, stronger effect = lower value 1.04 | locus YAL030W, strain snc1, stronger effect = lower value 1.02 | locus YBL061C, strain skt5, stronger effect = lower value 1.02 | locus YBR009C, strain hhf1, stronger effect = lower value 1.01 | locus YBR021W, strain FUR4, stronger effect = lower value 1.04 | locus YBR023C, strain chs3, stronger effect = lower value 1.02 | locus YBR171W, strain sec66, stronger effect = lower value 1.03 | locus YBR229C, strain ROT2, stronger effect = lower value 1.01 | locus YBR231C, strain swc5, stronger effect = lower value 1.03 | locus YBR279W, strain paf1, stronger effect = lower value 1.02 | locus YCL011C, strain gbp2, stronger effect = lower value 1.04 | locus YCL016C, strain dcc1, stronger effect = lower value 1.02 | locus YCL029C, strain bik1, stronger effect = lower value 1.01 | locus YCL061C, strain MRC1, stronger effect = lower value 1.02 | locus YCL069W, strain vba3, stronger effect = lower value 1.03 | locus YCR088W, strain abp1, stronger effect = lower value 1.02 | locus YDL005C, strain med2, stronger effect = lower value 1.03 | locus YDL035C, strain GPR1, stronger effect = lower value 1.02 | locus YDL040C, strain nat1, stronger effect = lower value 1.01 | locus YDL074C, strain BRE1, stronger effect = lower value 1.09 | locus YDL101C, strain DUN1, stronger effect = lower value 1.01 | locus YDL134C, strain PPH21, stronger effect = lower value 1.06 | locus YDL185W, strain tfp1, stronger effect = lower value 1.02 | locus YDL192W, strain arf1, stronger effect = lower value 1.04 | locus YDR001C, strain nth1, stronger effect = lower value 1.02 | locus YDR069C, strain doa4, stronger effect = lower value 1.02 | locus YDR101C, strain arx1, stronger effect = lower value 1 | locus YDR137W, strain rgp1, stronger effect = lower value 1.04 | locus YDR150W, strain NUM1, stronger effect = lower value 0.999 | locus YDR159W, strain sac3, stronger effect = lower value 1.02 | locus YDR162C, strain NBP2, stronger effect = lower value 1.03 | locus YDR195W, strain ref2 1.02 | locus YDR297W, strain sur2, stronger effect = lower value 1.05 | locus YDR318W, strain mcm21, stronger effect = lower value 1.03 | locus YDR334W, strain swr1, stronger effect = lower value 1.03 | locus YDR335W, strain msn5, stronger effect = lower value 1.03 | locus YDR388W, stronger effect = lower value 0.996 | locus YDR392W, strain spt3, stronger effect = lower value 1.02 | locus YDR502C, strain sam2, stronger effect = lower value 1.03 | locus YEL003W, strain gim4, stronger effect = lower value 1.02 | locus YEL037C, strain rad23, stronger effect = lower value 1.02 | locus YEL061C, strain CIN8 (second series), stronger effect = lower value 1.02 | locus YEL061C, strain CIN8, stronger effect = lower value 0.973 | locus YER015W, strain faa2, stronger effect = lower value 1.02 | locus YER016W, strain bim1, stronger effect = lower value 1.02 | locus YER110C, stronger effect = lower value 1.02 | locus YER111C, strain swi4, stronger effect = lower value 1.02 | locus YER155C, strain BEM2 (second series), stronger effect = lower value 1.01 | locus YER155C, strain BEM2, stronger effect = lower value 0.997 | locus YER167W, strain BCK2, stronger effect = lower value 0.98 | locus YFR010W, strain ubp6, stronger effect = lower value 1.03 | locus YGL078C, strain dbp3, stronger effect = lower value 1.04 | locus YGL086W, strain mad1, stronger effect = lower value 1.03 | locus YGL167C, strain pmr1, stronger effect = lower value 1.03 | locus YGL173C, strain kem1, stronger effect = lower value 1.02 | locus YGL227W, strain vid30, stronger effect = lower value 1.02 | locus YGL240W, strain doc1, stronger effect = lower value 1.02 | locus YGL248W, strain PDE1, stronger effect = lower value 1.04 | locus YGL253W, strain hxk2, stronger effect = lower value 1.05 | locus YGR135W, strain pre9, stronger effect = lower value 1.04 | locus YGR252W, strain gcn5, stronger effect = lower value 1.13 | locus YHR013C, strain ard1, stronger effect = lower value 1.04 | locus YHR027C, strain rpn1, stronger effect = lower value 1.02 | locus YHR030C, strain SLT2, stronger effect = lower value 1.01 and 1.06 | locus YHR079C, strain IRE1 (second series), stronger effect = lower value 1.01 | locus YHR079C, strain IRE1, stronger effect = lower value 1.05 | locus YHR094C, strain hxt1, stronger effect = lower value 1.01 | locus YHR129C, strain ARP1, stronger effect = lower value 0.99 | locus YHR142W, strain chs7, stronger effect = lower value 1.07 | locus YHR200W, strain rpn10, stronger effect = lower value 1.02 | locus YIL066C, strain RNR3, stronger effect = lower value 1.01 | locus YIL073C, strain SPO22, stronger effect = lower value 1.14 | locus YIL125W, strain kgd1, stronger effect = lower value 1 | locus YIR030C, strain dcg1, stronger effect = lower value 1.02 | locus YJL092W, strain hpr5, stronger effect = lower value 1.02 | locus YJL095W, strain BCK1 (second series), stronger effect = lower value 1.02 | locus YJL095W, strain BCK1, stronger effect = lower value 1.11 and 1.04 | locus YJL115W, strain asf1, stronger effect = lower value 1.04 | locus YJL129C, strain trk1, stronger effect = lower value 1.06 | locus YJL134W, strain LCB3, stronger effect = lower value 0.999 | locus YJL154C, strain vps35, stronger effect = lower value 1.02 | locus YJL164C, strain tpk1, stronger effect = lower value 1.02 | locus YJL166W, strain qcr8, stronger effect = lower value 1.03 | locus YJL168C, strain set2, stronger effect = lower value 1.01 | locus YJL187C, strain SWE1 (second series), stronger effect = lower value 1.03
